In PubChem BioAssay (NCI):
Values joined by “and” are separate entries in the source; they are usually repeats but may differ in a detail not shown here. Equal values may be shown once. Compounds without any hit were thinned out: in the full panel of roughly 83,000, 20% have a hit.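 Single-concentration screen, 48 h exposure, 96-well plates. Endpoint: percent growth. Below 10 = active.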 More than one record can exist for a structure, and the calls need not agree. Active and inactive are the calls of the source.

Test system: T-47D breast
Experiment: NCI-60 one-dose screen, 48 h (100 = growth as untreated, 0 = no growth, -100 = all killed)
Settings: 10 µM unless noted

| Compound | growth |
| --- | --- |
| CCN1CCN(CCNc2nccc(-c3c(-c4cccc(O)c4)nc4sccn34)n2)S1(=O)=O | 76.7% (inactive) and 72.5% (inactive) |
| CCCCCCCCCCCCCCCc1cc(O)ccc1N | -5.74% (active) and -86.4% (active) |
| CN1CCN(c2ccc3nc(-c4c(N)c5c(F)cccc5[nH]c4=O)[nH]c3c2)CC1 | 71.6% (inactive) and 64.4% (inactive) |
| OCCN1CCN(CCCN2c3ccccc3Sc3ccc(Cl)cc32)CC1 | 66% (inactive) and 84.1% (inactive) |
| NC(=S)NS(=O)(=O)c1ccc(N)cc1 | 108% (inactive) |
| COc1cc(C(=O)N/N=C/c2ccc(N(C)C)cc2)cc(OC)c1OC | 63.3% (inactive) |
| OC(CSc1ccccc1)CN1CCN(c2cccc(Cl)c2)CC1 (stereo not drawn) | 90.3% (inactive) and 102% (inactive) |
| COc1cc(Nc2nc3ccccc3nc2NS(=O)(=O)c2ccc(NC(=O)c3ccc(C)c(OC)c3)cc2)cc(OC)c1 | 35.9% (inactive) and -31.1% (active) |
| O=C(Nc1cccc(-n2ccc3c(NC(=O)c4ccccc4)nccc32)c1)c1ccc(Cl)c(C(F)(F)F)c1 | -36.7% (active) and 88.1% (inactive) |
| CC(C(=O)O)n1cc(C#N)c(=O)[nH]c1=O (stereo not drawn) | 108% (inactive) and 101% (inactive) |
| CC1=NN(c2ccccc2)C(=O)C1C(=O)c1ccccc1 (stereo not drawn) | 86.9% (inactive) |
| CCOC(=O)c1c(C)oc(C)c(C(=O)OCC)c1=O | 99.1% (inactive) and 87.7% (inactive) |
| NC(=O)NO | 107% (inactive) and 46.6% (inactive) |
| C1CCCCNCCC1 | 101% (inactive) |
| OC1CCC(Oc2cccc3cnc(Nc4ccc5nc[nH]c5c4)nc23)CC1 (stereo not drawn) | -7.14% (active) and 43.9% (inactive) |
| CC(C)CNC(=O)c1ccccc1C(=O)NC1(C(=O)NCC(C)C)CCCC1 | 106% (inactive) and 95.5% (inactive) |
| C=C1C(=O)O[C@H]2[C@H]1CC/C(COC(=O)NC1CCC(O)CC1)=C\CC[C@@]1(C)O[C@@H]21 (stereo partly drawn) | 59.6% (inactive) and 47.6% (inactive) |
| O=C(O)C1C2C=CC(C2)C1C(=O)O (stereo not drawn) | 103% (inactive) and 79.5% (inactive) and 101% (inactive) |
| CCN(CC)CCCC(C)N(Cc1ccccc1)CC(O)c1ccc(Cl)cc1 (stereo not drawn) | 94.5% (inactive) and 91.3% (inactive) |

| Compound | growth |
| --- | --- |
| CC(=O)NC(Cc1ccccc1)C(=O)Oc1ccc2ccccc2c1 (stereo not drawn) | 99.3% (inactive) and 108% (inactive) |
| O=C(Oc1cccc(OC(=O)c2ccccc2)c1)c1ccccc1 | 102% (inactive) |
| CC(C)(C)c1ccc(O)c(CNC2CCCCC2)c1 | 112% (inactive) and 75.9% (inactive) |
| Cc1cccc(/C=C\C(=O)c2ccccc2)c1 | 93.8% (inactive) and 93.5% (inactive) |
| Cc1nnc(NC/C=C/c2ccccc2)s1 | 91.6% (inactive) and 101% (inactive) |
| Clc1ccc(NC(Nc2ccc(Cl)cc2)C(Cl)(Cl)Cl)cc1 | 67.7% (inactive) and 82.8% (inactive) |
| COc1ccccc1NC(=O)OCC#CCOC(=O)Nc1ccccc1OC | 96.7% (inactive) and 89.2% (inactive) |
| O=C1NC(=O)C2(CCc3ccccc32)N1 (stereo not drawn) | 92.8% (inactive) and 94.4% (inactive) |
| CC(C)Cc1ccc(C(C)C(=O)NCc2ccc(Cn3c(=O)sn(CCCCl)c3=O)cc2)cc1 (stereo not drawn) | 57% (inactive) and -46.4% (active) |
| Cn1cnc([N+](=O)[O-])c1Sc1ncnc2nc[nH]c12 | 65.4% (inactive) and 79.7% (inactive) |
| CCCCCCCCCCCCOc1ccccc1C=O | 100% (inactive) |
| Nc1cc2c(cc1N)-c1ccccc1C2 | 80.8% (inactive) and 79.5% (inactive) |
| C[N+](C)(C)CN1C(=O)c2ccccc2C1=O | 96.5% (inactive) |
| Nc1ncnc2c1ncn2C1CC(O)C(CO)O1 (stereo not drawn) | 112% (inactive) and 99.1% (inactive) |
| Cc1ccc(S(=O)(=O)Nc2nc3ccccc3nc2Nc2ccc3nsnc3c2)cc1 | 33.6% (inactive) and 62.8% (inactive) |
| CN(Cc1ccccc1)Cc1ccccc1 | 92.8% (inactive) |
| COc1cc(C(=O)c2ccc3c(c2)OCO3)cc(OC)c1OC | 34.4% (inactive) and 32.8% (inactive) |
| CCN(CC)CCOc1ccc(/C=N/Nc2nc3c([nH]2)c(=O)n(C)c(=O)n3C)cc1 | 89.7% (inactive) and 96.3% (inactive) |
| O=[N+]([O-])c1ccc(Oc2ccccc2)cc1 | 116% (inactive) and 100% (inactive) |
